Experimental findings from article PMC8159961, “Exploring protein hotspots by optimized fragment pharmacophores” (Nature Communications, 2021) are described below.

Unmarked numbers belong to inactive results. No rule for the calls is given here.

The target in this assay is thrombin (human, UniProt P00734). In words: primary screen, binary call; higher = more effect of the substance. The note with it: 200 µM. The arrangement: screenings were carried out in duplicate in one independent experiment. The procedure:
Protease inhibitory assays were performed in transparent microtiter plates in a final volume of 200 µL with the use of chromogenic substrates. The reaction rates in the absence and in the presence of the inhibitor were measured; screenings were carried out in duplicate in one independent experiment and Ki values were determined in triplicate in two independent experiments.
Turning to `Cc1cc(-c2ccccc2)n[nH]1`, the Thrombin was 0. As for `O=C1CC(CSc2ccc(Cl)cc2)=NN1`, the figure is 0; as for `NCC1(c2ccccc2)CCOCC1`, 0. As to `Cc1nc(-c2ccccc2)cs1`, the Thrombin is 0. As to `CS(=O)(=O)c1ccc(OC(F)(F)F)cc1`, the Thrombin was 0. As for `CC1CCc2sc(C(=O)O)cc2C1` (centres unmarked), the figure is 1 (active). For `Cc1ccc(-c2ccc(O)cc2)cc1` the value was 0; for `Oc1ccccc1N1CCCCC1`, 0; for `O=C(O)c1ccc(CN2CCOCC2)cc1`, 0. For `O=c1[nH]ncc2c1oc1ccccc12` the value was 0; for `O=C1NC2(CCCC2)Nc2ccccc21`, 0.
